The results in this text go back to PubChem BioAssay (NCI).

The panel holds about 83,000 compounds, 20% with a hit somewhere; the sample as a whole holds those more often.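 Cells were grown in 96-well plates and exposed to the test compound at a single concentration for 48 hours; results are reported as percent growth, with values below 10 considered active.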 Unmarked numbers belong to inactive results. Active and inactive are the calls of the source.

Holding throughout (assay): NCI-60 one-dose screen, 48 h (100 = growth as untreated, 0 = no growth, -100 = all killed)
Common to all, as to details: 10 µM unless noted

Assay [1] deals with HCT-15 colon.
Assay [2] relates to HT29 colon.
Assay [3] has as its system SNB-75 CNS.
Assay [4] deals with SNB-19 CNS.
The subject of assay [5] is U251 CNS.
The subject of assay [6] is PC-3 prostate.
For assay [7], the system named is SK-MEL-5 melanoma.
Assay [8] deals with UACC-62 melanoma.
The subject of assay [9] is LOX IMVI melanoma.
Assay [10] deals with SK-MEL-28 melanoma.

With `CC(/C=C1\SC(=S)N(CC(=O)NC(Cc2c[nH]c3ccccc23)C(=O)O)C1=O)=C\c1ccccc1` (stereo not given), the growth was 103% in assay [1]; 110% in assay [2]; 87.2% in assay [3]; 98.8% in assay [4]; 105% in [5]; 97.6% in [6]. In addition, the growth in assay [7] is 96.4%; in assay [8], 88.3%; in assay [9], 92.9%; in assay [10], 105%.

As for `Cn1cc(/C=C2/C(=O)Nc3ccccc32)c2ccccc21`, the growth in [1] is 72.9%; in [2] it was 95.4%; in assay [3] it was 99.3%; in assay [4] it was 102%; in assay [5] it was 78.3%; in assay [6], 90.2%. Besides, the growth in assay [7] is 79.2%; in [8] it was 107%; in assay [9] it was 92.1%; in assay [10], 101%.

For the compound `Cc1ccc(/C=C/C(=O)c2ccc(NC(=O)CSc3nc4c([nH]3)c(=O)n(C)c(=O)n4C)cc2)c(C)c1`, the growth was 70.7% in assay [1]; 53.3% in assay [2]; 18.9% in assay [3]; 0.886% (active) in [4]; -67.5% (active) in assay [5]; 49.3% in [6]. The growth in assay [7] is 69.5%; in assay [8], 69.5%; in assay [9] it was 39.1%; in assay [10] it was 62.2%.

Consider `CC/C=C\C/C=C/C=C1/C(=O)C=C[C@@H]1C/C=C\CCCC(=O)OC`, for which the growth was 4.13% (active) in assay [1]; 2.21% (active) in [2]; 93.4% in assay [3]; 62.3% in [4]; 28.7% in assay [5]; 30.2% in [6]. The growth in assay [7] is 70.1%; in [8], -6.19% (active); in assay [9] it was -70% (active); in [10], 36.7%.

For the compound `CCCCCCNc1nc(NCCCCCC)c2[nH]c(NCCCCCC)nc2n1`, the growth in [1] was 88.1%; in [2], 36.6%; in [3] it was -8.09% (active); in assay [4], 89.8%; in [5], -32.8% (active); in [6], 18.7%. Further, the growth is 78.1% in assay [7], 81.2% in assay [8], 1.23% (active) in [9] and 98.2% in assay [10].

For `CC(C)=CC(=O)N[C@@H]1CC2CCC3C(CC[C@@]4(C)C3CC[C@@H]4C(C)N(C)C)[C@@]2(C)C[C@@H]1O` (stereo not given in full), the growth in assay [1] was 2.93% (active); in [2], -4.96% (active); in assay [3], 56.1%; in assay [4], 86.3%; in assay [5], 56.7%; in assay [6], 44.6%. For the same compound, the growth in assay [7] is 10.1%; in [8], 44.6%; in assay [9], 1.62% (active); in assay [10] it was -28% (active).

Consider `CCOC(=O)c1c(C)nc2ccccc2c1/C=C/c1ccc(OC)cc1`, for which the growth in assay [1] was 66%; in [2], 73.5%; in assay [3], 76.2%; in [4] it was 75.9%; in assay [5] it was 79.8%; in [6], 60.2%. Further, the growth in assay [7] is 2.63% (active); in assay [8], 45.7%; in assay [9] it was 68.5%; in assay [10] it was 96.2%.

As to `CCn1cc(C(=O)N/N=C/c2ccc(Br)cc2)c(=O)c2cc(F)c(N3CCNC(C)C3)c(F)c21` (stereo not given), the growth in [1] was -18.9% (active); in [2], -31.7% (active); in assay [3], 85.6%; in [4], 54.5%; in [5] it was 1.38% (active); in [6], 68.3%. The growth is 82.4% in assay [7], 101% in [8], -78.2% (active) in assay [9] and 91.2% in assay [10].

For the compound `COc1cc(-c2nc3ccc(C)cc3[nH]2)ccc1OCC(=O)N=Nc1c(O)[nH]c2ccc(Cl)cc12`, the growth in assay [1] is 58.8%; in assay [2], -27.6% (active); in [3], -42.1% (active); in assay [4], 3.43% (active); in [5] it was -41.6% (active); in assay [6], 11.1%. Besides, the growth in assay [7] is 56%; in [8], 19.9%; in assay [9], -96.8% (active); in [10], 3.39% (active).

On to `CCCCCCCCn1ccc2cc(NC(=O)Cn3cc(CN4CCN(CC)CC4)nn3)ccc21`, for which the growth in [1] is 22.5%; in assay [2], -26.4% (active); in assay [3] it was 87.5%; in assay [4], 61.4%; in assay [5] it was 5.79% (active); in assay [6], 82.6%. The growth in assay [7] was 78.1%; in assay [8], -78.2% (active); in assay [9], -74.5% (active); in assay [10] it was 80.5%.

Regarding `CC(C)CSc1oc(-c2ccccc2)nc1S(=O)(=O)c1ccccc1`, the growth in assay [1] is 93.7%; in [2], 86.2%; in assay [3], 89.3%; in assay [4], 102%; in assay [5], 84.2%; in assay [6], 79.9%. Also, the growth was 90.7% in assay [7], 66.9% in assay [8], 96.1% in assay [9] and 115% in assay [10].

On to `COC(=O)c1nc(-c2ccccc2)oc1S(=O)(=O)N1CCC(C(N)=O)CC1`, for which the growth in assay [1] was 42.8%; in assay [2] it was 32.9%; in [3], 93.2%; in [4], 93.3%; in assay [5] it was 88.6%; in assay [6], 62.7%. In addition, the growth in assay [7] was 81.6%; in [8], 79.6%; in [9] it was 63.7%; in assay [10], 63.4%.

Turning to `Cc1ccc(O)c(NC(=O)c2ccc(CNc3ccnc(C(F)(F)F)c3)cc2)c1`, the growth is 49.9% in assay [1]; 66.4% in [2]; 72.5% in assay [3]; 87.1% in [4]; 82.1% in assay [5]; 78.8% in [6]. Besides, the growth in assay [7] is 36.5%; in [8] it was 13.9%; in assay [9] it was 40.6%; in [10], 109%.
